Data: PubChem BioAssay
A number with no mark means an inactive call. A call without a number means that no potency is given here. For some assays here: Potency and affinity values are given separately. The source made the active and inactive calls. Unless noted, no rule for the calls is given here.

Assays:
[1] = antimalarial activity against Dd2 strain (AID 2302;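 active = growth inhibition above 50% at the single 2 µM test dose, taken to imply half-maximal potency below 2 µM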); conditions: P. falciparum Dd2 in RBCs, LDH growth readout, 72 h; at 2 µM; stronger effect = higher value
[2] = HepG2 cytotoxicity, primary screen, cytotoxicity control for P. falciparum antimalarial project, cell-based, ATP luminescence (AID 2303;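 active = inhibition above 50%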); conditions: HepG2 viability, 24-48 h, at 10 µM, stronger effect = higher value
[3] = biological target: L-lactate dehydrogenase (Plasmodium falciparum (isolate CDC / Honduras)) (UniProt Q27743); assay: PfLDH activity inhibition – cell lysate, 3D7 strain, counter-screen for P. falciparum growth inhibition project (AID 2304); conditions: P. falciparum 3D7 crude extract, LDH APAD/NBT absorbance; at 2 µM; stronger effect = higher value
Sequence of L-lactate dehydrogenase (Plasmodium falciparum (isolate CDC / Honduras)) (Q27743 whole entry, looked up): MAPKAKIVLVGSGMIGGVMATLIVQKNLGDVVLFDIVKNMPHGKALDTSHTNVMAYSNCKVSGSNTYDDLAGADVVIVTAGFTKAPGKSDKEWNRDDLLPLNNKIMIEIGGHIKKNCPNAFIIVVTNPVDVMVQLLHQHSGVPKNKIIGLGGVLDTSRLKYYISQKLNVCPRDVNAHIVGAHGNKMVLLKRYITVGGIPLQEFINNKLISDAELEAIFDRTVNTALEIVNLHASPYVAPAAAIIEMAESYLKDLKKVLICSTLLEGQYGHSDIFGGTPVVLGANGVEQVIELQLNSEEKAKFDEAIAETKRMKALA

[4] = inhibition of 3D7 malaria parasite growth – strain 3D7 (AID 2306); conditions: P. falciparum 3D7 erythrocytic growth, LDH absorbance, 72 h; at 2 µM; stronger effect = higher value
[5] = biological target: Calcium-dependent protein kinase 1 (Plasmodium falciparum (isolate 3D7)) (UniProt P62344); assay: PfCDPK1 kinase inhibitors, biochemical, TCAMS library (AID 1159585; cut-off not given, nearly all actives have IC50 up to about 0.98 µM;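 also: inhibitors leave more ATP so luminescence rises with inhibition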); conditions: recombinant PfCDPK1, Kinase-Glo ATP depletion luminescence
Sequence of Calcium-dependent protein kinase 1 (Plasmodium falciparum (isolate 3D7)) (P62344 whole entry, looked up): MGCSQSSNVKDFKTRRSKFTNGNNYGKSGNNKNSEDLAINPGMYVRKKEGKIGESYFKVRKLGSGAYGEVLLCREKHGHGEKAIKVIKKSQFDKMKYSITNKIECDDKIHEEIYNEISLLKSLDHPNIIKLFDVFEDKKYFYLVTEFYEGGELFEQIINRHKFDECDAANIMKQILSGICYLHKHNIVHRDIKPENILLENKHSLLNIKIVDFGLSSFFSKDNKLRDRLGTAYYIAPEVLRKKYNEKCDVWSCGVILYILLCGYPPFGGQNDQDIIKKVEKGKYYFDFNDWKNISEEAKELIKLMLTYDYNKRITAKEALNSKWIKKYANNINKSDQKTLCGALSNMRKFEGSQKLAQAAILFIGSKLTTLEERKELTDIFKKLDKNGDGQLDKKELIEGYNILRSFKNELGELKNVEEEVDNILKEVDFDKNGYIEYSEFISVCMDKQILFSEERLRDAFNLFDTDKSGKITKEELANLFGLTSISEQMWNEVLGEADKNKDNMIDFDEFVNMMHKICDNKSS

[6] = biological target: Plasmodium falciparum protein kinase 6 (PK6, PF3D7_1337100) (UniProt Q8IDW1); assay: PfPK6 kinase inhibitors, biochemical, TCAMS library (AID 1159586); conditions: recombinant PfPK6, Kinase-Glo ATP depletion luminescence
Sequence of Plasmodium falciparum protein kinase 6 (PK6, PF3D7_1337100) (Q8IDW1 1-305): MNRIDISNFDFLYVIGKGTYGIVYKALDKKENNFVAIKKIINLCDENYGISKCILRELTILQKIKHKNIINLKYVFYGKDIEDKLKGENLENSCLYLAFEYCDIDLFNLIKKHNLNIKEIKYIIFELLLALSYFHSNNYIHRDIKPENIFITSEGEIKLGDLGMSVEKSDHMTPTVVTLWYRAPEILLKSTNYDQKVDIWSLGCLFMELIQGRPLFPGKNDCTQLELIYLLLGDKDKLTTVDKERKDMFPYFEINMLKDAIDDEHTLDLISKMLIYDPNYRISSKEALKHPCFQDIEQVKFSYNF

[7] = biological target: Protein kinase 7 (PK7), Plasmodium falciparum 3D7 (PF3D7_0213400) (UniProt Q7YTF7); assay: inhibition of Plasmodium PK7 catalytic activity – biochemical, TCAMS antimalarial set, Kinase-Glo luminescence (AID 1159587); conditions: recombinant PfPK7, Kinase-Glo ATP depletion luminescence
Sequence of Protein kinase 7 (PK7), Plasmodium falciparum 3D7 (PF3D7_0213400) (Q7YTF7 1-343): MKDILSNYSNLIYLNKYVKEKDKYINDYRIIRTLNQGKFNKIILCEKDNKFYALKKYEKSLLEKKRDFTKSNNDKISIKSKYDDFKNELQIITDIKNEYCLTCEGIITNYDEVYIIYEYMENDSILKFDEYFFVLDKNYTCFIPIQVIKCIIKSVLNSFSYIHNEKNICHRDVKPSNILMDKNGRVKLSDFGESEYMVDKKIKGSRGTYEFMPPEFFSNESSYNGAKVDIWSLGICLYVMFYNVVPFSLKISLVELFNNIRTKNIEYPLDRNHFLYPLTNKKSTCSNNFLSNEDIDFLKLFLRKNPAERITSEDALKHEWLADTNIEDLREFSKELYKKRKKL

[8] = biological target: Calcium-dependent protein kinase 4 (Plasmodium falciparum (isolate 3D7)) (UniProt Q8IBS5); assay: PfCDPK4 kinase inhibitors, biochemical, TCAMS library (AID 1159588; cut-off not given, nearly all actives have IC50 up to about 0.91 µM); conditions: recombinant PfCDPK4, Kinase-Glo ATP depletion luminescence
Sequence of Calcium-dependent protein kinase 4 (Plasmodium falciparum (isolate 3D7)) (Q8IBS5 whole entry, looked up): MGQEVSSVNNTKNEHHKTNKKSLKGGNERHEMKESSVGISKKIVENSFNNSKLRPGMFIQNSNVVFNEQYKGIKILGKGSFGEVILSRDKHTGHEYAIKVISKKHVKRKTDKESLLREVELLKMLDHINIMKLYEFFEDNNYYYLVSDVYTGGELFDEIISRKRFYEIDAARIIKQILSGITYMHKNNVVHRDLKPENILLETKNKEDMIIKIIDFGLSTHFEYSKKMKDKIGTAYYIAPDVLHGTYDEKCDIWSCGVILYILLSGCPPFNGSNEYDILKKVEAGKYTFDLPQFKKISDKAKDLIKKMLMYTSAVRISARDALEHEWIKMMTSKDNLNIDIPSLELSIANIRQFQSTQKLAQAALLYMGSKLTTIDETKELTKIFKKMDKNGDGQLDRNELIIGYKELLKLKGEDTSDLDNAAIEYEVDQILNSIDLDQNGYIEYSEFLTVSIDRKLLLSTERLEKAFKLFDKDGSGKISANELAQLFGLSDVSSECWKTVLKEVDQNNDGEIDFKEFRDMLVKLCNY

SMILES	growth inhibition [1]	inhibition [2]	inhibition [3] [%]	growth inhibition [4]	outcome [5]	outcome [6]	outcome [7]	outcome [8]
CCCN1CCN(CCCNc2c3ccccc3nc3ccccc23)CC1	-1%	36%	-7	99% (active)	inactive	inactive	inactive	inactive
CCCc1ccc(C2CCN(CCCCNC(=O)c3ccc(NC(=O)c4ccc(Cl)cc4)cc3)CC2)cc1	100% (active)	39%	1	100% (active)	inactive	inactive	inactive	inactive
Cc1ccc(NC(=S)NC2CCN(CCCCCNC(=O)/C=C/c3ccc(Cl)c(Cl)c3)CC2)cc1Cl	56% (active)	45%	7	100% (active)	inactive	inactive	inactive	inactive
Fc1cc(Cl)ccc1Nc1ccnc2cc(I)ccc12	10%	11%	-1	90% (active)	inactive	inactive	inactive	inactive
CCCC(CNCc1ccc(Cl)c(C(F)(F)F)c1)CNc1nc2ccncc2[nH]1 (stereo not given)	8%	26%	-1	99% (active)	inactive	inactive	inactive	inactive
N#Cc1ccc(CN2CCCN(Cc3cccc(NC(=O)c4ccc(-c5ccccc5)cc4)c3)CC2)cc1	12%	33%	0	88% (active)	inactive	inactive	inactive	inactive
S=C(NN=Cc1ccccn1)Nc1ccc2c(c1)OCCO2	33%	55% (active)	6	82% (active)	inactive	inactive	inactive	inactive
Cc1cc(-c2ccc(CNCCc3cccs3)cc2)ccc1S(=O)(=O)NCc1ccccc1	-2%	28%	3	94% (active)	inactive	inactive	inactive	inactive
N#Cc1ccc(-c2ccc(C(=O)NCCCCN3CCC(c4ccc5c(c4OCC(N)=O)CCCC5)CC3)cc2)cc1	23%	21%	-3	87% (active)	inactive	inactive	inactive	inactive
CCCCCCN1CCCN(Cc2ccc(C(=O)Nc3ccc(C(C)(C)C)cc3)cc2)CC1	32%	53% (active)	-3	100% (active)	inactive	inactive	inactive	inactive
COc1ccc2nccc([C@@H](O)CN3CCC(NCCOc4ccccc4C#N)CC3)c2c1	99% (active)	10%	2	101% (active)	inactive	inactive	inactive	inactive
O=C(/C=C/c1ccc(Cl)c(Cl)c1)N1CCC(CN2CCC(Cc3c[nH]c4ccccc34)CC2)CC1	13%	24%	1	98% (active)	inactive	inactive	inactive	inactive
COc1cc2nc(N(C)C)nc(Nc3ccc(OCc4ccccc4)cc3)c2cc1OC	101% (active)	91% (active)	-8	100% (active)	inactive	inactive	inactive	inactive
COc1cc(NC(=O)c2cc3c(C)nn(-c4cccc(C(F)(F)F)c4)c3s2)cc(OC)c1OC	50% (active)	0%	3	101% (active)	inactive	inactive	inactive	inactive
CC(C)COc1ccc(Cl)cc1Cc1nc(-c2nc3ccc(CN(C)C)cc3[nH]2)co1	87% (active)	14%	5	97% (active)	inactive	inactive	inactive	inactive
CCOC(=O)NC1=NC(C)(C)N(OCCCOc2ccc(C)cc2C)C(NC(=O)OCC)=N1	98% (active)	63% (active)	7	95% (active)	inactive	inactive	inactive	inactive
COc1ccc(/C=C/C(=O)N2CCc3cc4nccc(N5CCN6CCC[C@H]6C5)c4cc32)cc1	98% (active)	-3%	-9	100% (active)	inactive	inactive	inactive	inactive
Cc1cccc2[nH]c(-c3cccc(-c4cccc(CNCCNC(=O)c5ccnn5C)c4)c3)nc12	71% (active)	26%	-3	100% (active)	inactive	inactive	inactive	inactive
Cn1c(=O)n(C)c2cc(CNCCNc3ccnc4cc(Cl)ccc34)ccc21	96% (active)	17%	-1	101% (active)	inactive	inactive	inactive	inactive
CCCCc1cc(=O)oc2cc(C)cc(OCc3ccccc3F)c12	78% (active)	8%	-1	92% (active)	inactive	inactive	inactive	inactive

SMILES	growth inhibition [1]	inhibition [2]	inhibition [3] [%]	growth inhibition [4]	outcome [5]	outcome [6]	outcome [7]	outcome [8]
CC(Cc1ccc(CNC(=O)NCc2ccc(CC(C)NCCc3cccc(Cl)c3)cc2)cc1)NCCc1cccc(Cl)c1 (stereo not given)	44%	100% (active)	-4	100% (active)	inactive	inactive	inactive	inactive
Cc1cc(Nc2cccc(C#N)c2)nc(Nc2ccccc2C)n1	46%	10%	0	95% (active)	inactive	inactive	inactive	inactive
Nc1ccc2[nH]cc(C3CCN(CC4CCN(C(=O)/C=C/c5ccc(Cl)c(Cl)c5)CC4)CC3)c2n1	97% (active)	53% (active)	-2	99% (active)	inactive	inactive	inactive	inactive
COc1cccc(-c2csc(C(=O)NC3CCCCN(Cc4ccc(C(C)(C)C)cc4)C3)c2)c1 (stereo not given)	66% (active)	9%	-2	97% (active)	inactive	inactive	inactive	inactive
CNc1ccc(CNCc2cccc(-c3ccc(-c4nc5ccccc5[nH]4)cc3)c2)cc1	80% (active)	18%	-5	102% (active)	inactive	inactive	inactive	inactive
COc1cc(C(=O)Nc2cccc(-c3nc4ccccc4[nH]3)c2)cc(OC)c1OC	41%	25%	-3	99% (active)	inactive	inactive	inactive	inactive
COc1ccc(-c2ccc(NC(=O)c3cccc(Cl)c3)c(F)c2)cc1CN1CCCN(C)CC1	42%	43%	0	100% (active)	inactive	inactive	inactive	inactive
Cc1cc(OCC2CCN(c3ccc(C(=O)NC4CC4)cn3)CC2)ccc1F	95% (active)	6%	3	94% (active)	inactive	inactive	inactive	inactive
O=C(Nc1cc(F)cc(F)c1)NC1CCN(CCCCCNC(=O)[C@@H]2C[C@H]2c2ccc(Cl)c(Cl)c2)CC1	6%	49%	6	102% (active)	inactive	inactive	inactive	inactive
CCc1ccc(CN2CCC(CNC(=O)c3cc(-c4ccccc4Cl)cs3)C2)cc1 (stereo not given)	0%	14%	-2	98% (active)	inactive	inactive	inactive	inactive
Clc1ccc(-c2ccc(C=NNc3nc(Nc4ccccc4)nc(Nc4ccccc4)n3)o2)cc1Cl	75% (active)	1%	-1	97% (active)	inactive	inactive	inactive	inactive
CC(C)(C)c1ccc(OCC(=O)NC2CCN(c3ccnc4cc(Cl)ccc34)C2)cc1 (stereo not given)	100% (active)	17%	-2	98% (active)	inactive	inactive	inactive	inactive
CCC[C@@H]1CCN[C@H]([C@H](O)c2ccnc3ccc(OC)cc23)C1	69% (active)	-3%	-1	99% (active)	inactive	inactive	inactive	inactive
O=C(NC1CC1)c1cnc(N2CCC(OCc3ccccc3)CC2)c(Cl)c1	71% (active)	-5%	-2	90% (active)	inactive	inactive	inactive	inactive
NC1CCN(Cc2ccc(-c3ccc(-c4nc5ccc(F)cc5[nH]4)cc3)cc2)C1 (stereo not given)	99% (active)	41%	-3	98% (active)	inactive	inactive	inactive	inactive
COc1ccc(CN(C)CCCOc2ccc(NC(=O)C=Cc3ccc(C(C)(C)C)cc3)cc2)cc1OC	87% (active)	14%	2	101% (active)	inactive	inactive	inactive	inactive
Cc1cc2nc(-c3ccc(/C=C/C(=O)NC4CCCCC4)cc3)[nH]c2cc1C	10%	9%	2	93% (active)	inactive	inactive	inactive	inactive
C=CCn1c(Sc2ccc(C#N)c([N+](=O)[O-])c2)nnc1-c1cccc(Cl)c1	54% (active)	41%	-1	97% (active)	inactive	inactive	inactive	inactive
COCCn1c(Sc2ncnc3sccc23)nc2ccccc21	72% (active)	-8%	-6	95% (active)	inactive	inactive	inactive	inactive
COc1cc2nc(NCCc3ccccc3)nc(NCc3cc(C)no3)c2cc1OC	100% (active)	5%	-3	99% (active)	inactive	inactive	inactive	inactive
